Assay [1] is described as follows: ATG_E_Box_CIS: Attagene CIS-FACTORIAL HepG2 Assay for human Enhancer Box (E-box) (AID 2282936). The settings on record: HepG2 E-box cis-reporter transcription, actives raise or lower the signal. The procedure, abridged: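 HepG2 cells transiently transfected with multiplexed cis-element reporter units sensing endogenous transcription factor activity; 24 h compound exposure. Reporter mRNA measured by RT-PCR, 6-FAM primer extension, HpaI digestion and capillary electrophoresis; bidirectional fit versus DMSO.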

Assay [2] in a line: ATG_M_61_CIS: Attagene CIS-FACTORIAL HepG2 Assay for M61 Transcription Factor (Internal Marker) (AID 2282937). The settings on record: HepG2 Attagene CIS-FACTORIAL M61 internal marker reporter; actives raise or lower the signal. A digest of the protocol:
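Cells were transfected with reporter units under cis-regulatory promoters, treated with chemicals for 24 h, then lysed for RNA. Reporter transcripts were quantified by RT-PCR and capillary electrophoresis, and activity was fitted bidirectionally against DMSO.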

Assay [3] in a line: ATG_EGR_CIS: Attagene CIS-FACTORIAL HepG2 Assay for human Early Growth Response 1 (EGR1) (AID 2282938). The settings on record: HepG2 Attagene CIS-FACTORIAL EGR reporter mRNA; actives raise or lower the signal. The procedure, abridged:
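Endogenous TF activity in HepG2 liver cells was gauged through cis-promoter reporter constructs transiently transfected. After 24 h dosing, reporter mRNA was quantified by RT-PCR and capillary electrophoresis, and curves fitted in both directions versus DMSO.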

The nature of assay [4]: ATG_M_19_CIS: Attagene CIS-FACTORIAL HepG2 Assay for M19 Transcription Factor (Internal Marker) (AID 2282939). The note with it: HepG2 Attagene CIS-FACTORIAL M19 internal marker reporter; actives raise or lower the signal. The procedure, abridged:
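HepG2, MRTU transient transfection, 24 h dosing. Total RNA → RT-PCR → 6-FAM primer extension → HpaI digest → CE fluorescence. Bidirectional curve fit, DMSO negative control.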

Assay [5] is described as follows: ATG_ERE_CIS: Attagene CIS-FACTORIAL HepG2 Assay for Estrogen Response Element (ERE) (AID 2282940). The settings on record: HepG2 ERE cis-reporter, Attagene RNA transcript; actives raise or lower the signal. A digest of the protocol:
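After a 24 h chemical treatment, RNA from reporter-transfected HepG2 cells is reverse-transcribed, PCR-amplified and fluorescently labelled. Fragments separated by capillary electrophoresis give reporter signal; DMSO serves as negative control.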

Assay [6] in a line: ATG_Ets_CIS: Attagene CIS-FACTORIAL HepG2 Assay for human Erythroblast Transformation Specific (ETS) (AID 2282941). The settings on record: HepG2 ETS cis-reporter transcription, actives raise or lower the signal. The procedure, abridged:
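Steps: transfect HepG2 with multiple reporter units; treat compound 24 h; isolate RNA, DNase-treat, reverse-transcribe; PCR-amplify, label with 6-FAM, digest with HpaI; separate by capillary electrophoresis. Activity fitted both directions versus DMSO.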

The target of assay [7] is Hepatocyte nuclear factor 3-beta (Homo sapiens) (UniProt Q9Y261). Put plainly: ATG_FoxA2_CIS: Attagene CIS-FACTORIAL HepG2 Assay for human Forkhead box A2 (FOXA2) (AID 2282942). The note with it: HepG2 cis-reporter transcription factor activity, 24 h; actives raise or lower the signal. A digest of the protocol:
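Endogenous transcription factor activity was read in HepG2 cells carrying transiently transfected cis-promoter reporter units. After 24 h dosing, reporter mRNA was quantified by RT-PCR and capillary electrophoresis, and values fitted bidirectionally versus DMSO.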

Assay [8] is described as follows: ATG_FoxO_CIS: Attagene CIS-FACTORIAL HepG2 Assay for human Forkhead box O (FoxO) (AID 2282943). The settings on record: HepG2 Attagene cis-reporter, FoxO element, mRNA; actives raise or lower the signal. A digest of the protocol: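 24 h chemical exposure, HepG2 with transient cis-MRTU transfection. RNA extraction, oligo(dT) RT, reporter-specific PCR, primer-extension labelling, HpaI digestion, CE fragment analysis; bidirectional fit, DMSO baseline.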

Assay [9] can be described thus: ATG_GATA_CIS: Attagene CIS-FACTORIAL HepG2 Assay for human GATA Binding Protein (AID 2282944). The note with it: HepG2 GATA cis-element reporter, Attagene multiplex mRNA; actives raise or lower the signal. The procedure, abridged:
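Cells: HepG2, transiently transfected with cis-regulated reporter transcription units. Exposure: 24 h. Detection: RT-PCR plus capillary electrophoresis of FAM-labeled fragments. Analysis: bidirectional, DMSO as baseline.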

The target in assay [10] is Bile acid receptor (Homo sapiens) (UniProt Q96RI1). In words: ATG_IR1_CIS: Attagene CIS-FACTORIAL HepG2 Assay for human Nuclear Receptor Subfamily 1 Group H Member 4 (NR1H4), IR1 submotif (AID 2282946). The settings on record: IR1 reporter transcription, actives raise or lower the signal. The procedure, abridged: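 Transient MRTU transfection, HepG2; 24 h dosing; RNA → RT-PCR → 6-FAM primer extension → HpaI digest → capillary electrophoresis fluorescence. Gain/loss of signal fitted relative to DMSO.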

The nature of assay [11]: ATG_GRE_CIS: Attagene CIS-FACTORIAL HepG2 Assay for human Glucocorticoid Response Elements (GRE) (AID 2282947). The settings on record: HepG2 GRE cis-reporter, Attagene multiplex mRNA; actives raise or lower the signal. The procedure, abridged: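 HepG2 cells transiently transfected with multiple cis-promoter reporter units measure endogenous TF activity; 24 h compound exposure. Reporter mRNA quantified by RT-PCR, FAM labelling, HpaI digestion and capillary electrophoresis; bidirectional fit vs DMSO baseline.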

Assay [12] in a line: ATG_ISRE_CIS: Attagene CIS-FACTORIAL HepG2 Assay for human Interferon Regulatory Factor 1 (IRF1) binding to an Interferon-Stimulated Response Element (ISRE) (AID 2282948). The settings on record: HepG2 ISRE cis-reporter (Attagene), mRNA transcription readout; actives raise or lower the signal. The procedure, abridged:
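Transfected HepG2 (multiple reporter transcription units, cis elements) dosed 24 h. RNA → oligo(dT) RT → PCR → 6-FAM primer extension → HpaI → CE. DMSO = negative control/baseline.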

Assay [13] in a line: ATG_M_32_CIS: Attagene CIS-FACTORIAL HepG2 Assay for M32 Transcription Factor (Internal Marker) (AID 2282949).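 Further: background control marker of the multiplexed CIS panel rather than a real target.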 The note with it: HepG2 Attagene cis-factorial M32 reporter, mRNA; actives raise or lower the signal. A digest of the protocol: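 Internal background marker read-out: RT-PCR/capillary electrophoresis fluorescence of reporter transcripts from transiently transfected HepG2 cells after 24 h chemical exposure. Activity fitted bidirectionally relative to DMSO negative control.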

Assay [14] in a line: ATG_M_06_CIS: Attagene CIS-FACTORIAL HepG2 Assay for M06 Transcription Factor (Internal Marker) (AID 2282950). The settings on record: HepG2 Attagene CIS-FACTORIAL M06 internal marker reporter; actives raise or lower the signal. The procedure, abridged:
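Measured 24 h post-dosing in transiently transfected HepG2 cells, this internal-marker endpoint reports reporter mRNA via RT-PCR with fluorescent primer extension and capillary electrophoresis. DMSO served as negative control and baseline for bidirectional fitting.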

The target in assay [15] is Hypoxia-inducible factor 1-alpha (Homo sapiens) (UniProt Q16665). Put plainly: ATG_HIF1a_CIS: Attagene CIS-FACTORIAL HepG2 Assay for human Hypoxia Inducible Factor 1 (HIF1A) (AID 2282951). The note with it: HepG2 Attagene cis-factorial HIF1a reporter transcription; actives raise or lower the signal. A digest of the protocol:
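Measures endogenous transcription-factor activity through cis-regulated reporter mRNA in HepG2. Cells dosed 24 h; transcripts quantified by RT-PCR with 6-FAM-labelled products separated by capillary electrophoresis; DMSO serves as negative control.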

In assay [16] the target is Hepatocyte nuclear factor 6 (Homo sapiens) (UniProt Q9UBC0). In words: ATG_HNF6_CIS: Attagene CIS-FACTORIAL HepG2 Assay for human Hepatocyte Nuclear Factor 6 (HNF6) (AID 2282952). The settings on record: HepG2 Attagene cis-factorial HNF6 reporter transcription; actives raise or lower the signal. A digest of the protocol:
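Reporter mRNA induction or loss in HepG2 after 24 h exposure; transient cis-MRTU transfection; fragments quantified by capillary electrophoresis; bidirectional analysis, DMSO as negative control.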

Assay [17] deals with Heat shock factor protein 1 (Homo sapiens) (UniProt Q00613). In words: ATG_HSE_CIS: Attagene CIS-FACTORIAL HepG2 Assay for human Heat Shock Transcription Factor 1 (HSE) (AID 2282953). The settings on record: HepG2 HSE cis-reporter, Attagene RNA transcription; actives raise or lower the signal. A digest of the protocol:
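Reporter mRNA induction in HepG2 is measured 24 h after dosing, using transiently transfected multiplexed cis-regulated reporter units. Signal comes from capillary electrophoresis of labelled RT-PCR products, with DMSO as negative control.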

A short description of assay [18]: ATG_MRE_CIS: Attagene CIS-FACTORIAL HepG2 Assay for human Metal Responsive Element (MRE) (AID 2282954). The note with it: HepG2 MRE cis-reporter transcription, Attagene multiplex; actives raise or lower the signal. A digest of the protocol:
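HepG2 cells transiently transfected with multiple cis-element reporter units measure endogenous MTF1-driven transcription. After 24 h compound exposure, reporter mRNA is quantified by RT-PCR with 6-FAM labelling, HpaI digestion and capillary electrophoresis; bidirectional fits versus DMSO.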

The nature of assay [19]: ATG_PBREM_CIS: Attagene CIS-FACTORIAL HepG2 Assay for human Phenobarbital-responsive Enhancer Module (PBREM) (AID 2282955). The settings on record: HepG2 PBREM cis-reporter, Attagene multiplexed transcription; actives raise or lower the signal. A digest of the protocol:
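Fluorescence of labelled reporter cDNA fragments, resolved by capillary electrophoresis, gives mRNA induction in transfected HepG2 cells treated for 24 h; DMSO serves as negative control and baseline.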

A short description of assay [20]: ATG_GLI_CIS: Attagene CIS-FACTORIAL HepG2 Assay for human Zinc Finger Protein GLI1 (AID 2282945). The note with it: HepG2, Attagene cis-factorial reporter mRNA, GLI element; actives raise or lower the signal. A digest of the protocol: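 HepG2 cells transiently transfected with cis-promoter multiplexed reporter units report endogenous transcription factor activity. After 24 h chemical exposure, reporter mRNA was quantified by RT-PCR, 6-FAM labelling, HpaI digestion and capillary electrophoresis, with bidirectional fitting against DMSO.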

Calls of active or inactive are those of the source. How the source made its calls: active means hit-call score of the fitted dose curve at least 0.9, where 1 is the maximum; inactive means score below 0.9.

Chain of Heat shock factor protein 1 (Homo sapiens) (Q00613 whole entry, looked up): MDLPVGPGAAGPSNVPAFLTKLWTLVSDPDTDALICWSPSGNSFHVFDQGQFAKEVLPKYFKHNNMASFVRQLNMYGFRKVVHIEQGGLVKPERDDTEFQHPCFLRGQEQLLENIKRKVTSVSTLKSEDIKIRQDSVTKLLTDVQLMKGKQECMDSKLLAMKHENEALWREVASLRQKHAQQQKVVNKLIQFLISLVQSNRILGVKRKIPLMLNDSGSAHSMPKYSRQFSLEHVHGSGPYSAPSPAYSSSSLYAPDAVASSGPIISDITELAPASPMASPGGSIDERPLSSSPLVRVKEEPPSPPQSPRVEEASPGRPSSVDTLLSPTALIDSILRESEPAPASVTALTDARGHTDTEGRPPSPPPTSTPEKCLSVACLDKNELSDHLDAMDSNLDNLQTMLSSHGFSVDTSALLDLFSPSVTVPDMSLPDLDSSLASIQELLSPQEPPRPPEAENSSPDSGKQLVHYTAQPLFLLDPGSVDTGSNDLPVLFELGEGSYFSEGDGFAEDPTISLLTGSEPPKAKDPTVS
Chain of Hepatocyte nuclear factor 3-beta (Homo sapiens) (Q9Y261 whole entry, looked up): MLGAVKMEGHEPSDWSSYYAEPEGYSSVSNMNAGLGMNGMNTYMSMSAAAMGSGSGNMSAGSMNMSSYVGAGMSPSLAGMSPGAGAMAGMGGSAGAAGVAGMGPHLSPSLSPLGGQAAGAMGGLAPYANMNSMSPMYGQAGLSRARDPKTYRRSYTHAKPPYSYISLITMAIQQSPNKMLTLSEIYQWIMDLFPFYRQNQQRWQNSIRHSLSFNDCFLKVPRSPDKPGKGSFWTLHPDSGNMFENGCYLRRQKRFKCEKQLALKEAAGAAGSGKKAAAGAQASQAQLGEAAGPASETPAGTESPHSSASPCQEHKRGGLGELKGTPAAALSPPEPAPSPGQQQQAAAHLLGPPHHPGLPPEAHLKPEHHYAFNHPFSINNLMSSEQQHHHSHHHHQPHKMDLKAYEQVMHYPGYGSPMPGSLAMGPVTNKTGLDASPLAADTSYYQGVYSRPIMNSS
Chain of Hepatocyte nuclear factor 6 (Homo sapiens) (Q9UBC0 whole entry, looked up, the tested form may be a part): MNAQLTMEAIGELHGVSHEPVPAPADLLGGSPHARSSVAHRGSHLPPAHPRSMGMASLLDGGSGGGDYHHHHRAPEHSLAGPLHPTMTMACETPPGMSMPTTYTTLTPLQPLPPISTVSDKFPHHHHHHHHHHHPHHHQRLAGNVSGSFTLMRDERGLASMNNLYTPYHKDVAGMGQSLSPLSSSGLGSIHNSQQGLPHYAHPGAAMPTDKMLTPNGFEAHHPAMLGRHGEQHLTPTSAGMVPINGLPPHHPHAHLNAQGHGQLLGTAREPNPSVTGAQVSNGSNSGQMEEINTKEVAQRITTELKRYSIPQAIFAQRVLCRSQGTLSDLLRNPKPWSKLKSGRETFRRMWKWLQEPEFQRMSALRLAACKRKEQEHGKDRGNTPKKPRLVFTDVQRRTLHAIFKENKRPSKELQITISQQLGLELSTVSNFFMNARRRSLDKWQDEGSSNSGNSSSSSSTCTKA
Chain of Hypoxia-inducible factor 1-alpha (Homo sapiens) (Q16665 whole entry, looked up): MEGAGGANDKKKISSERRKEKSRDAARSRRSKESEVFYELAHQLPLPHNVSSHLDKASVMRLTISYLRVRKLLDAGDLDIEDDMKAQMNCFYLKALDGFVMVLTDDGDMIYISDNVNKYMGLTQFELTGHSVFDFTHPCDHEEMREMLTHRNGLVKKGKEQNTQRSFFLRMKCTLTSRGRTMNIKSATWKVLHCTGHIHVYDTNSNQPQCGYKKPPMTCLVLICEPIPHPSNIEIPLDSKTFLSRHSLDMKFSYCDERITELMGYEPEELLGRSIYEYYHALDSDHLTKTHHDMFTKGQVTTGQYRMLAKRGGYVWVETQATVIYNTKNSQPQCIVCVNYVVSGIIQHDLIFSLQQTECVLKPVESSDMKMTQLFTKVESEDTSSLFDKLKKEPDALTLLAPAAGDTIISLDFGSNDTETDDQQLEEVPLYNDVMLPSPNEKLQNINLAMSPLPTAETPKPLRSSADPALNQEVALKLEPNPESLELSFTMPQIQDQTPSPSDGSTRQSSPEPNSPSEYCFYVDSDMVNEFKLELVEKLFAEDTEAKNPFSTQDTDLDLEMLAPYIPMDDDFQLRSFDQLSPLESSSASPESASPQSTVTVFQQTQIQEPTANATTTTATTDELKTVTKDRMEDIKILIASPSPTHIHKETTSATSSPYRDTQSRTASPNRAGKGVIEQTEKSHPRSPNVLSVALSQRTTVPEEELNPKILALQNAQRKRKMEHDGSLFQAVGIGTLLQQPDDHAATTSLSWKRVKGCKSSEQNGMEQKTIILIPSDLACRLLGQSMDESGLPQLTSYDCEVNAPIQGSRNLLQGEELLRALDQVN
Chain of Bile acid receptor (Homo sapiens) (Q96RI1 whole entry, looked up): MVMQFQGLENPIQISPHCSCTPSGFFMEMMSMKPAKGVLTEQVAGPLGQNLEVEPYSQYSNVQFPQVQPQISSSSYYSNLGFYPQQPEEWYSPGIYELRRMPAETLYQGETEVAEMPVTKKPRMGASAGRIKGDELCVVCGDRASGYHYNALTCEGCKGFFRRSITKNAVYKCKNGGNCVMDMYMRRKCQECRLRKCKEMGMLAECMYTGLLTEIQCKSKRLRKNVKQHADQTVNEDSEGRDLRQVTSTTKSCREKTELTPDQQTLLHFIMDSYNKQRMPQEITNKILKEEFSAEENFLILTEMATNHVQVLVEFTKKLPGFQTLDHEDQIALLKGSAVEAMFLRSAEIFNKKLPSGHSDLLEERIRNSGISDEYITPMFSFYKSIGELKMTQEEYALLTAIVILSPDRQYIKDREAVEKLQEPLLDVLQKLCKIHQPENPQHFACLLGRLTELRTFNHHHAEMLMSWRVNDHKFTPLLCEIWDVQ

For `O=C(O)C[C@H](O)C[C@H](O)/C=C/c1c(C2CC2)nc2ccccc2c1-c1ccc(F)cc1`, the outcome in assay [1], in assay [2], in [3], in assay [4], in assay [6] and in [7] was inactive. In addition, the result in assay [8], in assay [9], in [10], in [11], in [12] and in assay [13] was inactive. In addition, the result in assay [14], in assay [15], in [16], in assay [17], in [18] and in [19] was inactive. For the same compound, the AC50 in assay [5] was 11.6 µM (active).
With `C=C(C)C(=O)Nc1ccc(Cl)c(Cl)c1`, the result in assay [1], in [2], in assay [4], in [5], in [6] and in assay [7] was inactive. Also, the result in assay [8], in [9], in assay [20], in [12], in assay [13] and in assay [14] was inactive. Further, the result in [15], in assay [16] and in assay [17] was inactive. Besides, the AC50 in assay [3] is 27.2 µM (active); in assay [18], 18.9 µM (active); in [19], 27.8 µM (active).
As for `Cc1ccc(S)cc1`, the result in [1], in assay [2], in assay [3], in [4], in assay [5] and in assay [6] was inactive. The result in [7], in [8], in [9], in assay [20], in assay [13] and in assay [14] was inactive. Moreover, the outcome in assay [15], in assay [18] and in assay [19] was inactive. The AC50 in [12] was 35.3 µM (active); in assay [16] it was 100 µM (active); in assay [17], 161 µM (active).
Take `OCCCCCO`: the outcome in assay [1], in assay [2], in assay [3], in assay [4], in assay [5] and in assay [6] was inactive. Besides, the call in assay [7], in [8], in [9], in assay [20], in [12] and in assay [13] was inactive. Further, the compound was classed as inactive in assay [14], in assay [15], in assay [16], in assay [17], in assay [18] and in assay [19].
On to `CC(=O)OCCC(C)CC(C)(C)C` (stereo unspecified), for which the outcome in assay [1], in assay [2], in [3], in assay [4], in [5] and in assay [6] was inactive. In addition, the outcome in assay [7], in [8], in assay [9], in [10], in assay [11] and in assay [12] was inactive. Besides, the compound was called inactive in assay [13], in assay [14], in assay [15], in [16], in assay [17] and in assay [18]. Further, in assay [19], the outcome was inactive.
With `Cc1cc(C2(c3cc(C)c(O)cc3C)OS(=O)(=O)c3ccccc32)c(C)cc1O`, the outcome in assay [1], in assay [2], in assay [3], in assay [4], in assay [6] and in assay [7] was inactive. Also, the call in [8], in assay [9], in assay [20], in assay [11], in assay [12] and in [13] was inactive. Also, the compound was classed as inactive in [14], in assay [15], in [16] and in [18]. In addition, the AC50 in [5] was 2.74 µM (active).
For the compound `CC(C)(C)NC(N)=O`, the result in [1], in assay [2], in assay [3], in [4], in assay [5] and in assay [6] was inactive. For the same compound, the result in [7], in [8], in [9], in assay [20], in [12] and in [14] was inactive. The call in assay [15], in [16], in assay [17], in [18] and in assay [19] was inactive.

The term AC50 denotes the midpoint of the concentration-response curve, whichever way the signal moves.

These data come from PubChem BioAssay (EPA / NIEHS).
